Data on three molecules can be found in PubChem BioAssay (NCATS).

Records with an inconclusive call do not appear. A call without a number means that no potency is given here. Calls of active or inactive are those of the source. Calls follow the shape of the dose curve; as a rule, active = well fitted curve in the direction sought with a large enough effect; inconclusive = small, poorly fitted or top-dose-only effect, or another doubt; inactive = no such curve, though single readings can be large; an effect the other way counts as inactive or inconclusive.

Protein phosphatase 1D (Homo sapiens), sequence (O15297 whole entry, looked up): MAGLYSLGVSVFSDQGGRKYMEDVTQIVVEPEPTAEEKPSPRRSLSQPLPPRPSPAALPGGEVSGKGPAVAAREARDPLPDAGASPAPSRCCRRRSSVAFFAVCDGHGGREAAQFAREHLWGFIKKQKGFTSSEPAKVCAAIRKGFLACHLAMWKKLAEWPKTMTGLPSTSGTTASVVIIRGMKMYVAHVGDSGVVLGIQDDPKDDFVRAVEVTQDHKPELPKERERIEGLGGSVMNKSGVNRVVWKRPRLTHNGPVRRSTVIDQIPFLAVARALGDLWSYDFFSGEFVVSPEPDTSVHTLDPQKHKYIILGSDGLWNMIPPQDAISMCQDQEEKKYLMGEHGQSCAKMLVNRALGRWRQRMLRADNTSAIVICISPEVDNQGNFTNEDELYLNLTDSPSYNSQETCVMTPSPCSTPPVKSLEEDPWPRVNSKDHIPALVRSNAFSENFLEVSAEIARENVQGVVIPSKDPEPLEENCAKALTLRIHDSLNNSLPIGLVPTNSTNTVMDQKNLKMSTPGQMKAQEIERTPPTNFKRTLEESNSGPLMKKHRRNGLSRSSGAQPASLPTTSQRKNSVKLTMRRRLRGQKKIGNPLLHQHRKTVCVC

The first experiment concerns the target Protein phosphatase 1D (Homo sapiens) (UniProt O15297). As to the kind of experiment: RapidFire Mass Spectrometry qHTS Assay for Modulators of WT P53-Induced Phosphatase 1 (WIP1) (AID 1347424).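 Also: amount of dephosphorylated VEPPL-S-QETFS peptide product formed by WIP1.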 The note with it: WIP1 dephosphorylation of phosphopeptide, RapidFire MS; series mostly up to 63 µM. A digest of the protocol: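 RapidFire mass spectrometry measured dephosphorylated peptide after 5 min room-temperature reaction of 2 uM VEPPL-pS-QETFS with 10 nM WIP1 (50 mM Tris-HCl pH 7.5, 30 mM MgCl2, 0.1 mM EGTA, BSA), following 1 hr compound preincubation; 1 uM isotope-labelled product standard.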
For orientation: Quantitative high-throughput screening tests each substance at several concentrations.
For the molecule `CCCCC[C@H](O)C=C[C@H]1[C@H](O)CC(=O)[C@H]1CC=CCCCC(=O)O`, the Potency entry was “inactive”.
On the same count and under the same terms, next, `O=C(CCCN1CCN(c2ccc(F)cc2)CC1)NC1c2ccccc2CSc2ccccc21` (stereo unspecified): “inactive”; `O[C@@H](COc1cccc2ncccc12)CN1CCN(C2c3ccccc3[C@@H]3[C@H](c4ccccc42)C3(F)F)CC1` (stereo partly specified): “inactive”.

The target is the same in another experiment. As to the kind of experiment: Rhodamine-PBP qHTS Assay for Modulators of WT P53-Induced Phosphatase 1 (WIP1) (AID 1347425). The settings on record: recombinant WIP1, Rhodamine-PBP phosphate fluorescence, real-time; series mostly up to 57.5 µM. A digest of the protocol: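 The read-out is the change in Rhodamine-PBP fluorescence (f1 - f0, ex 525/em 598 nm) as Pi is released, read each minute for 11 min. Final reaction: 5 nM WIP1, 10 uM phosphopeptide VEPPL-pS-QETFS, 10 uM Rh-PBP, 50 mM Tris-HCl pH 7.5, 30 mM MgCl2. Compound was preincubated with enzyme for 1 hour at room temperature.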
Consider `CCCCC[C@H](O)C=C[C@H]1[C@H](O)CC(=O)[C@H]1CC=CCCCC(=O)O`, for which the result was inactive.
Same read-out and setting: as for `O=C(CCCN1CCN(c2ccc(F)cc2)CC1)NC1c2ccccc2CSc2ccccc21` (stereo unspecified), the entry is “inactive”; as for `O[C@@H](COc1cccc2ncccc12)CN1CCN(C2c3ccccc3[C@@H]3[C@H](c4ccccc42)C3(F)F)CC1` (stereo partly specified), “inactive”.
